Consider 24 molecules from PubChem BioAssay (NCATS).

Inconclusive results are not listed. Active and inactive are the calls of the source. Unless noted, the call rests on the fitted dose curve; in most records, active means well fitted curve in the direction sought with a large enough effect; inconclusive means small, poorly fitted or top-dose-only effect, or another doubt; inactive means no such curve, though single readings can be large; an effect the other way counts as inactive or inconclusive.

The nature of assay [1]: NS1 protein of Zika virus - qHTS assay to identify small molecule inhibitors in human HEK 293 cells (AID 1347053). Further: nearly all actives have a fitted effect of over 55% in size. Further: potency means the concentration at half of the fitted maximal effect. Put shortly:
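Readout was TR-FRET using paired anti-NS1 antibodies after 24 h infection of HEK 293 cells with ZIKV MR766 (MOI = 0.5). Compound preceded virus by 1 h; reduced signal reflects lower NS1 expression.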

Assay [2] deals with T1, Tyrosine-protein phosphatase non-receptor type substrate 1 (Homo sapiens) + Leukocyte surface antigen CD47 (Homo sapiens) (UniProt P78324+Q08722). The assay can be described thus: CD47-SIRPalpha protein protein interaction - LANCE assay qHTS validation (AID 1347057; active means well fitted curve in the direction sought with a large enough effect in the signal ratio, with a control signal flat, not every such curve was filed as active; the % refers to the signal ratio; further: series mostly up to about 38 µM). A digest of the protocol:
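Inhibition of soluble CD47/SIRPalpha ectodomain association by titrated compounds, measured as 665/615 nm time-resolved FRET ratio after sequential 30 min room-temperature incubations.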
(In general: TR-FRET usually uses a lanthanide donor and a delayed reading to cut background.)

In assay [3] the target is T1, Tyrosine-protein phosphatase non-receptor type substrate 1 (Homo sapiens) + Leukocyte surface antigen CD47 (Homo sapiens). The assay can be described thus: CD47-SIRPalpha protein protein interaction - HTRF assay qHTS validation (AID 1347058; active means well fitted curve in the direction sought with a large enough effect in the signal ratio, not every such curve was filed as active; the % refers to the signal ratio; further: series mostly up to about 38 µM). A digest of the protocol:
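Soluble extracellular domains (6His-CD47, Avi-tag-biotinylated SIRPalpha) in PBS pH 7.4 with 0.05% IGEPAL CA-630. Compounds were preincubated 30 min at RT with CD47 and anti-His-Eu, then SIRPalpha and SAV-XL665 were added. TR-FRET 665/615 ratio.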

Assay [4] shares this target. In words: CD47-SIRPalpha protein protein interaction - Alpha assay qHTS validation (AID 1347059).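 Further: bead proximity luminescence from CD47 binding SIRPalpha after compound preincubation with SIRPalpha.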 Put shortly:
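SIRPalpha-biotin 25 nM + cpd, 30 min RT, dark; add CD47-His 12.5 nM, 30 min; add Ni-NTA/SAV beads 10 ug/mL, 30 min; AlphaScreen. Buffer PBS pH 7.4 + 0.05% IGEPAL CA-630. Non-biotinylated SIRPalpha as control inhibitor.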

The target in assay [5] is Parathyroid hormone/parathyroid hormone-related peptide receptor (Homo sapiens) (UniProt Q03431). The assay can be described thus: qHTS for PTHR1 Agonists: Optimization Screen against the NCGC LOPAC library (AID 1347079).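 Further: GloSensor cAMP luminescence in HEK-293 GP2 cells expressing human PTHR1 with IBMX.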 Put shortly:
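Signal increase flags agonism. GP2 cells, derived from HEK-293, express human PTHR1 and a GloSensor cAMP construct.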
For orientation: qHTS replaces the single test concentration by a dilution series.

Assay [6] can be described thus: qHTS of pediatric cancer cell lines to identify multiple opportunities for drug repurposing: Primary screen for TC32 cells (AID 1347089). Further: nearly all actives have a fitted effect of over 60% in size. Further: potency means the concentration at half of the fitted maximal effect. Put shortly: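 A viability screen of TC32 cells was run over 48 h, with primary MIPE doses spanning 0.78 nM–46 µM and NPC doses 0.59 nM–46 µM. ATP luminescence (CellTiter-Glo) served as the read-out.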
Assay [7] in a line: qHTS of pediatric cancer cell lines to identify multiple opportunities for drug repurposing: Primary screen for DAOY cells (AID 1347090). Further: nearly all actives have a fitted effect of over 55% in size. Further: potency means the concentration at half of the fitted maximal effect. Put shortly: (§1)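 Viability measured as metabolically active cells via CellTiter-Glo luminescence following 48 hours of compound exposure, 11-point dilutions in confirmatory testing. 500-1,000 cells/well plated 5 hours before dosing; controls were DMSO and 2.3 µM bortezomib.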

The nature of assay [8]: qHTS of pediatric cancer cell lines to identify multiple opportunities for drug repurposing: Primary screen for SJ-GBM2 cells (AID 1347091). Further: potency means the concentration at half of the fitted maximal effect. Put shortly:
as §1

The nature of assay [9]: qHTS of pediatric cancer cell lines to identify multiple opportunities for drug repurposing: Primary screen for A673 cells (AID 1347092). Further: nearly all actives have a fitted effect of over 45% in size. Further: potency means the concentration at half of the fitted maximal effect. A digest of the protocol: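 Titration-based qHTS on A673 cells: MIPE compounds spanned 11 points (0.78 nM to 46 µM final), NPC compounds 8 points (0.59 nM to 46 µM final). Viability after 48 h was measured by ATP luminescence.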
Assay [10] is described as follows: qHTS of pediatric cancer cell lines to identify multiple opportunities for drug repurposing: Primary screen for SK-N-MC cells (AID 1347093). Further: potency means the concentration at half of the fitted maximal effect. Put shortly:
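Metabolically active cells were quantified by ATP-dependent luminescence (CellTiter-Glo, 15 min at room temperature) following 48 h treatment. Cells had been plated at 500-1,000 per well and settled for 5 h beforehand.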

Parathyroid hormone/parathyroid hormone-related peptide receptor (Homo sapiens), sequence (Q03431 whole entry, looked up): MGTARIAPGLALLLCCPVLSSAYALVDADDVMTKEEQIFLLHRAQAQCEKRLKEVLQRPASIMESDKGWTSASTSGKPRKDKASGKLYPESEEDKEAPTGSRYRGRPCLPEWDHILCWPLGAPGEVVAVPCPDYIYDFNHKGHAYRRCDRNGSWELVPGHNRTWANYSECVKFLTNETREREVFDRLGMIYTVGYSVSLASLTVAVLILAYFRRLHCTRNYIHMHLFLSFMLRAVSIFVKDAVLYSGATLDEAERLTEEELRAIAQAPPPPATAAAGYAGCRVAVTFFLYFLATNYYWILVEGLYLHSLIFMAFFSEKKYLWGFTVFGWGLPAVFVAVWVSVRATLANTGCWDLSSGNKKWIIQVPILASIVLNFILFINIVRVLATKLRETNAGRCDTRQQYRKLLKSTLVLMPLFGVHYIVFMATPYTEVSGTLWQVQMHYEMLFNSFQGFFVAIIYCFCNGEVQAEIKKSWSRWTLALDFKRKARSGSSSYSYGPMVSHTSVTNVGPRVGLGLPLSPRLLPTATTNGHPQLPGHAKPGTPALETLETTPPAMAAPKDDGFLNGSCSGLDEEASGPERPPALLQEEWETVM
T1 sequence (P78324 whole entry, looked up, the tested form may be a part): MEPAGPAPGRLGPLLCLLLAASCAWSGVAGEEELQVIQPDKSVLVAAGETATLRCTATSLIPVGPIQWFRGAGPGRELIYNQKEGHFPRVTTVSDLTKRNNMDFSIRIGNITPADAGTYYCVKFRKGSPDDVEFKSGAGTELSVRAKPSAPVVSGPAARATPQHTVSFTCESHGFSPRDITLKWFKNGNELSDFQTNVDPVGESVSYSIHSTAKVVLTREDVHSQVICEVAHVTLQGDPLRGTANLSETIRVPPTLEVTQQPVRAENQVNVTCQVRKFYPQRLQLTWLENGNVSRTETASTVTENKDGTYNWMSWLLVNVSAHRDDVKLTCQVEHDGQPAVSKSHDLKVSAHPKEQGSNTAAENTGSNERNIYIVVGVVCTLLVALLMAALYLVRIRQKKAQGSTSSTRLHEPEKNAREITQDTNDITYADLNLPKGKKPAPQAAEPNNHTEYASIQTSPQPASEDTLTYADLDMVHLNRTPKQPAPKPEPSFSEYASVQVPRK
T1 sequence (Q08722 whole entry, looked up, the tested form may be a part): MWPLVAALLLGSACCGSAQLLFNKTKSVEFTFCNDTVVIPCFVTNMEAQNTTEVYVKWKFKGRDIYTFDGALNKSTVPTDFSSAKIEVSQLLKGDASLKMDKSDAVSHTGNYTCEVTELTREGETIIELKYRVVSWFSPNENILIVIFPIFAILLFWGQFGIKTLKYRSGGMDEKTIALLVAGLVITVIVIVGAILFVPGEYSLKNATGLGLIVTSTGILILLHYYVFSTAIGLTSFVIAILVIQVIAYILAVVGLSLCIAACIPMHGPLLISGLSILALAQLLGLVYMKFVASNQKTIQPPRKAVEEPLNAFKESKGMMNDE

For the molecule `CCn1c(C(=O)N(C2CC2)C2CC2)cc2c3c(ncn3C)c(Nc3cc(C)n(C)n3)nc21`, the Potency entry in assay [1] was “inactive”.
Regarding `CC(C)(C)c1ccc(C(O)CCCN2CCC(C(O)(c3ccccc3)c3ccccc3)CC2)cc1` (stereo not drawn), the Potency result in assay [1], in assay [6], in assay [7], in [8], in [9] and in assay [10] was “inactive” each time. Besides, the outcome in assay [2], in assay [3], in assay [4] and in [5] was inactive.
With `CC(C)NCC(O)COc1cccc2[nH]ccc12` (stereo not drawn), the Potency entry in assay [1], in [6], in assay [7], in assay [8] and in assay [9] was “inactive” each time. Further, the result in assay [2], in assay [3], in assay [4] and in assay [5] was inactive.
As to `CC(=O)CCCCn1c(=O)c2c(ncn2C)n(C)c1=O`, the Potency result in assay [1], in [7], in [8] and in assay [10] was “inactive” in each case. In addition, the outcome in assay [5] was inactive.
Regarding `CC(=O)N[C@@H](CS)C(=O)O`, the Potency entry in assay [1], in [6], in assay [7], in [8], in assay [9] and in assay [10] was “inactive” each time. The outcome in [2], in assay [3], in assay [4] and in assay [5] was inactive.
For `NC(N)=Nc1nc(CSCC/C(N)=N/S(N)(=O)=O)cs1`, the Potency entry in assay [1], in [6], in assay [7], in [8], in assay [9] and in [10] was “inactive” in each case. Besides, the outcome in assay [2], in assay [3], in assay [4] and in assay [5] was inactive.
Regarding `Clc1ccc(Cn2c(CN3CCCC3)nc3ccccc32)cc1`, the Potency result in assay [1], in [7], in assay [8] and in [10] was “inactive” in each case. Besides, the outcome in assay [2], in assay [3], in assay [4] and in assay [5] was inactive.
In the case of `CC(=O)c1ccc(S(=O)(=O)NC(=O)NC2CCCCC2)cc1`, the Potency entry in [1], in assay [7], in [8], in assay [9] and in assay [10] was “inactive” throughout. The result in [2], in [3], in [4] and in assay [5] was inactive.
Take `O=c1c(-c2ccc(O)cc2)coc2cc(O)ccc12`: the Potency entry in assay [1], in [6], in [7], in assay [8] and in [9] was “inactive” throughout. Further, the outcome in assay [5] was inactive.
As for `COc1ccccc1N1CCN(CCCNc2cc(=O)n(C)c(=O)n2C)CC1`, the Potency entry in assay [1], in assay [6], in [7], in [8] and in assay [9] was “inactive” each time. The result in [2], in assay [3], in assay [4] and in [5] was inactive.
Consider `O=C1NC(=O)C(c2ccccc2)(c2ccccc2)N1`, for which the Potency entry in [1], in assay [6], in assay [7], in [8] and in assay [10] was “inactive” throughout. Besides, the result in assay [2], in assay [3], in assay [4] and in assay [5] was inactive.
Take `NC1=N[C@@]2(c3cc(NC(=O)c4ccc(F)cn4)ccc3F)COC[C@@H]2CS1`: the Potency result in assay [1] and in assay [6] was “inactive” each time. Moreover, the Potency in assay [7] was 4690 nM (active); in [8], 296 nM (active); in assay [9], 7.4 nM (active); in assay [10], 833 nM (active).
Turning to `O=C(O)[C@H]1O[C@H](Oc2cc3oc(-c4ccccc4)cc(=O)c3c(O)c2O)[C@H](O)[C@@H](O)[C@H]1O`, the Potency result in assay [1], in assay [6], in assay [7] and in assay [8] was “inactive” each time.
For the molecule `Cc1[nH]c(C=C2C(=O)Nc3ccc(S(=O)(=O)Cc4c(Cl)cccc4Cl)cc32)c(C)c1C(=O)N1CCC[C@H]1CN1CCCC1`, the Potency result in assay [1], in [6] and in assay [7] was “inactive” in each case. Further, the Potency in assay [8] was 33.2 nM (active); in assay [9] it was 23500 nM (active); in assay [10] it was 18700 nM (active).
On to `CC=CC(=O)N(CC)c1ccccc1C`, for which the Potency entry in [1], in assay [6], in [7], in assay [8], in assay [9] and in assay [10] was “inactive” each time.
As for `OC[C@@H](O)[C@H](O)[C@H](O)[C@@H](O)CO`, the Potency result in assay [1], in [6], in [7], in [8], in [9] and in assay [10] was “inactive” in each case.
Turning to `COc1ccc2cccc(CCNC(C)=O)c2c1`, the Potency entry in assay [1], in assay [6], in assay [7], in assay [8], in assay [9] and in assay [10] was “inactive” throughout.
In the case of `O=C(Nc1ccccc1Br)N[C@@H]1CCN(c2ccc(C(F)(F)F)cn2)C1`, the Potency result in assay [1] and in assay [6] was “inactive” throughout. In assay [7], the Potency is 11800 nM (active).
As for `O=C1C[C@@H](c2ccc(O)cc2)Oc2cc(O)cc(O)c21`, the Potency result in [1], in assay [6], in [7], in assay [8], in assay [9] and in assay [10] was “inactive” in each case.
`CCC(CC)[C@H](NC(C)=O)[C@@H]1[C@H](O)[C@@H](C(=O)O)C[C@@H]1N=C(N)N`: the Potency result in assay [1], in [6], in assay [7], in [8], in assay [9] and in assay [10] was “inactive” in each case.
With `CC(C)n1nc(-c2ccc3oc(N)nc3c2)c2c(N)ncnc21`, the Potency in assay [1] is 20.9 nM (active); in [6], 11.7 nM (active); in assay [7], 14.8 nM (active); in assay [8], 1.9 nM (active); in [9] it was 3.7 nM (active); in assay [10], 1 nM (active).
As to `O=C(Nc1ccccc1-c1cn2c(CN3CCNCC3)csc2n1)c1cnc2ccccc2n1`, the Potency result in assay [1] and in assay [6] was “inactive” in each case.
Take `CCC(=O)O[C@]1(C(=O)CO)CC[C@H]2[C@@H]3CCC4=CC(=O)CC[C@]4(C)[C@@H]3CC[C@@]21C`: the Potency entry in assay [1], in assay [6], in assay [7], in assay [8], in assay [9] and in assay [10] was “inactive” throughout.
Consider `C=C1C(=O)OC(CCCCCCCC)C1C(=O)O` (stereo not drawn), for which the Potency entry in assay [1], in [6] and in assay [7] was “inactive” in each case. Besides, the Potency in assay [8] is 20900 nM (active).
